Data published in the supplement of paper PMC6555819.

What was measured:
Experiment in all cases: PBM binding z-score (relative to random genomic background probes); higher = stronger binding; sequences stand for … in GC…GCGATTGACAGCGTAGAATGAAGG
[1] = test system: FXR:RXRa (NR concentration 270 nM, RXRa partner concentration 90 nM)
In short: (§1)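 Scanned fluorescence from custom Agilent 4×180K protein-binding microarrays was regression-normalized. Binding z-scores use random background probes as reference. Ligand-free nuclear receptor dimers were incubated on the arrays for 1 h and detected with antibodies against each partner (one per run).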

[2] = test system: LXRa:RXRa (NR concentration 270 nM, RXRa partner concentration 90 nM)
In short: as §1

[3] = test system: LXRa homodimer (NR concentration 270 nM)
In short: as §1

[4] = test system: LXRb:RXRa (NR concentration 270 nM, RXRa partner concentration 90 nM)
In short: as §1

[5] = test system: LXRb homodimer (NR concentration 270 nM)
In short: as §1

[6] = test system: PPARa:RXRa (NR concentration 270 nM, RXRa partner concentration 90 nM)
In short: as §1

[7] = test system: PPARg:RXRa (NR concentration 180 nM, RXRa partner concentration 90 nM)
In short: as §1

[8] = test system: PPARg:RXRa 270nM:90nM, anti-RXR (NR concentration 270 nM, RXRa partner concentration 90 nM)
In short: as §1

[9] = test system: PPARg:RXRa 30nM:10nM, anti-RXR (NR concentration 30 nM, RXRa partner concentration 10 nM)
In short: as §1

[10] = test system: PPARg:RXRa 90nM:30nM, anti-RXR (NR concentration 90 nM, RXRa partner concentration 30 nM)
In short: as §1

| Sequence | PBM binding z-score [1] | PBM binding z-score [2] | PBM binding z-score [3] | PBM binding z-score [4] | PBM binding z-score [5] | PBM binding z-score [6] | PBM binding z-score [7] | PBM binding z-score [8] | PBM binding z-score [9] | PBM binding z-score [10] |
| --- | --- | --- | --- | --- | --- | --- | --- | --- | --- | --- |
| CCTACTGGGCCAAGGGTCATTGATTCCAATGCTC | 2.79 | 2.59 | 0.211 | 2.63 | -0.578 | 5.27 | 10.2 | 9.04 | 8.43 | 10.2 |
| TAGCCTAGGTCATTGAGCCAGTATAGTACGCATC | 4.4 | 3.31 | 0.78 | 2.32 | 0.252 | 3.48 | 1.95 | 1.97 | 0.417 | 1.11 |
| CCTACTGGGCCATTCAGAGATCATTGATCATATG | -0.238 | -0.231 | -0.224 | -0.409 | -0.653 | 0.219 | 0.557 | 0.204 | -0.621 | -0.372 |
| CCTATTAGTTGACCGTAAGGGCAACCGAAGCTCG | 1.88 | 0.908 | 0.863 | 0.769 | 0.64 | 0.834 | 0.00382 | 0.48 | -0.271 | -0.155 |
| GCTGCTAGGTCAACTGATGGTCAGCCAAAGCTCG | 3.81 | 3.1 | 0.159 | 2.08 | 0.187 | 3.65 | 2.88 | 2.91 | 0.226 | 1.68 |
| AGCTCTAGGTAAGACTCAGTTCAGTGAAGAACGC | -0.104 | 0.132 | 0.197 | -0.188 | -0.399 | -0.0359 | -0.139 | 0.0762 | 0.0391 | -0.261 |
| GGAACGAGGGCATTCGAGTTAATAGCATGGCGAT | 1.38 | 1.05 | -0.476 | 0.179 | -0.759 | 1.58 | 1.18 | 0.939 | 0.26 | 1.09 |
| TCGAGTAGGTTACCAATGGGGCATTGAGCTTTCT | 0.162 | 1.38 | -0.99 | 0.479 | -1.11 | 0.992 | 0.256 | 1.26 | 1.03 | 1.16 |
| AGAAAGAGGTTAAGATCAGGGAAACAGAATACAT | 2.5 | 2.43 | 0.396 | 2.31 | 0.766 | 3.66 | 2.06 | 1.89 | 1.05 | 1.34 |
| CCTACTGGGCCACGAAAGGTCATTGAGTCAGTGA | 3.83 | 5.32 | 5.25 | 4.4 | 0.561 | 4.87 | 5.06 | 5.06 | 2.55 | 4.22 |
| CAGCCTACGTCAGGGCCAGTATAGGAGGAACGTT | -0.299 | -0.664 | -0.318 | -0.547 | -1.11 | -0.518 | 0.171 | -0.999 | -0.483 | -0.832 |
| GCTAGTTGGTCAGTAAAAGGTCTCACACCGGTCG | -0.182 | -0.0505 | -0.00726 | -0.0991 | -0.275 | 0.0782 | 0.203 | 0.834 | -0.473 | 0.379 |
| CCTTATGGGTCACGAGGTTATAGCACGACGAGCG | 6.1 | 3.8 | 0.305 | 3.32 | -0.173 | 5.75 | 8.15 | 6.96 | 4.18 | 6.72 |
| CCTACTGGGCCAAAGTTCATTGATTCCAATGCTC | 2.2 | 3.36 | 4.36 | 2.6 | 0.0133 | 5.47 | 10.9 | 9.53 | 9.33 | 11.8 |
| TCTAGCAGGCCAGAGGGACACTCAAGAGGTACGG | -0.341 | -0.607 | -1.2 | -0.951 | -1.48 | -0.201 | 0.823 | 1.13 | 1.39 | 1.15 |
| CCTATTAGTTGACCATAAGGGCAAACGAAGCTCG | 1.04 | 0.336 | 0.545 | 0.644 | 0.599 | 0.695 | 0.426 | 0.45 | 0.0598 | 0.284 |
| GTACCAAGGTGAATAGGTCTTTGATGAGTAGGCG | 0.444 | 0.341 | -0.168 | 0.148 | -0.363 | 1.23 | 0.96 | 1.11 | 0.335 | 0.823 |
| AATACAGGGTCATCGTAGGACAGAGTACGCACAG | 7.26 | 6.53 | 2.99 | 4.91 | 1.66 | 5.73 | 6.66 | 6.04 | 3.07 | 4.95 |
| TCGAGTAGGTTAGGGGCATTCGGAATGGCGTCGA | 0.123 | 0.347 | -0.32 | 0.736 | -0.712 | 1.06 | 0.477 | 2.22 | 1.15 | 1.51 |
| TTACCAAGGCGAAAGGTCGTTGATGCACGCCTTG | 1.27 | 1.41 | 0.121 | 1.38 | -0.953 | 3.5 | 5.49 | 6.09 | 5.18 | 6.24 |
| CCATACGGGTCACTCCAGGTTATAGCATCGGAGT | 4.55 | 7.37 | 1.79 | 5.15 | 0.265 | 4.18 | 3.46 | 3.28 | 1.27 | 2.68 |
| TATACAGGGACAAAGGCCAGAGTACGAATGTCGA | 0.545 | 0.102 | 0.279 | -0.249 | 0.97 | 1.19 | 2.9 | 3.98 | 2.12 | 3.3 |
| GCATATAGGTAAAACAAGGTGAAAGTCCGATTGT | 1.15 | 2.03 | -0.3 | 0.461 | -0.664 | 1.96 | 1.32 | 1.69 | 0.57 | 1.14 |
| CCTACTGGGCCACGAAAGGTCATCGATTCAGTGA | 3.74 | 5.24 | 4.54 | 4.28 | 0.188 | 5.09 | 5.36 | 5.2 | 2.42 | 4.73 |
